Data on 17 compounds can be found in PubChem BioAssay (NCI).

Each structure is given as a SMILES string. Where “and” joins values, the source holds several entries; their conditions need not be identical. Equal entries are not always repeated. Compounds without any hit were thinned out: in the full panel of roughly 83,000, 20% have a hit.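 Results are percent growth after 48 hours of single-concentration exposure. 100 means growth as in untreated cells, lower positive values show inhibition; negative values down to -100 show cell death.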 Unmarked numbers belong to inactive results. Calls of active or inactive are those of the source. How the source made its calls: active means growth percent below 10; inactive means the rest.

This experiment deals with NCI-H23 lung. Description: NCI-60 one-dose screen, 48 h (100 = growth as untreated, 0 = no growth, -100 = all killed). As to conditions: 10 µM unless noted.
Consider `CCC(CCCN(CC)CCc1ccccc1)OC(=O)c1cc(OC)c(OC)c(OC)c1` (configuration not stated), for which the growth is 81.5%.

With `CCC(CC)COC(=O)c1ccc(O)c(O)c1`, the growth is 81%.

As for `COC(=O)Nc1nc2ccc(C(=O)c3ccccc3)cc2[nH]1`, the growth was 33.8% and 19.3% and 32.4%.

Regarding `CC(=O)ON=C1C=CC(=C(C#N)c2ccccc2)C=C1`, the growth is 91.7%.

Take `NC(=O)/C=C/C(=O)c1c(Cl)cccc1Cl`: the growth is -79.1% (active).

`CCCCCCCCCCCCCCCC[N+](C)(CCO)Cc1cnc[nH]1` (configuration not stated): the growth was -3.12% (active).

On to `Oc1c(Br)cc(Cl)cc1C(c1cc(Cl)cc(Br)c1O)C(Cl)(Cl)Cl`, for which the growth is 5.88% (active).

With `CC1OC2CC(=O)OC2C2=C1C(=O)c1c(O)cccc1C2=O` (configuration not stated), the growth was -89.9% (active).

As for `CC(C)(C)c1ccc(O)c(C2CCCCC2)c1`, the growth is 98%.

For the compound `Oc1c(Cl)cc(Cl)c2cccnc12`, the growth is 64.6% and 49.1%.

For `CCN(CC)CC(C)(C)C(=O)/C=C/c1ccc(Cl)c(Cl)c1`, the growth was 7.58% (active).

Regarding `CN(C)CCOc1ccc2c(c1)C(=O)/C(=C\c1ncc([N+](=O)[O-])n1C)C2`, the growth was -42.7% (active).

For the compound `C/C=C1\SC(=S)NC1=O`, the growth was 98.5%.

For the compound `CCOC(=O)/C(=C\c1ccc(-c2ccccc2)cc1)C(C)=O`, the growth is 100%.

Consider `N#CSCc1ccc(CSC#N)c(Cl)c1`, for which the growth was 85.1%.

In the case of `CNC(=O)N/N=C/c1ccc([N+](=O)[O-])o1`, the growth was 101%.

`Cc1cc2nc(CS)[nH]c2cc1C`: the growth is 97.1%.
